Results taken from PubChem BioAssay AID1117359 (Southern Research Institute, 2015).
In all, about 1,500 compounds went through this assay and about 460 (31%) were called active.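 How the source made its calls: active means viability at or below 80% at any tested concentration, marking the compound as toxic; inactive means the rest.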 These entries were drawn from the full list. Where a call stands in place of a potency, no number is given. Potency and affinity values are given separately.

test: THP-1 cell cytotoxicity, dose response, cytotoxicity control for Vif-APOBEC3G degradation inhibitor project, THP-1 cells (AID 1117359); settings: THP-1 viability, CellTiter-Glo luminescence, 72 h; series mostly up to 40 µM

| Structure (SMILES) | outcome |
| --- | --- |
| CSc1ccc(CN(C)CC(=O)NC(=O)NCCC2=CCCCC2)cc1 | inactive |
| CC1(OC(=O)C2CCCC2)C(=O)C=C2C=C(c3ccsc3)OC=C2C1=O (centres undefined) | inactive |
| CC1(CCl)N([O-])C2=C(CCCC2)[N+]1=O (centres undefined) | inactive |
| O=C(N/N=C/c1cccnc1)c1cc(O)c(O)c(O)c1 | inactive |
| O=C(NN=C1CCCCCC1)c1cccnc1 | inactive |
| Cc1cc(C)n(CC(=O)NNC(=O)c2ccc(NC(=O)CC#N)cc2)n1 | inactive |
| CN(C)c1ccc(N/C=C/C(=O)c2ccco2)cc1 | inactive |
| Nc1cc(N)nc(SCc2cc([N+](=O)[O-])cc3c2OCOC3)n1 | inactive |
| Cc1ccc(N/N=C/c2c(C)c(C#N)c(=O)n(C)c2O)cc1C | inactive |
| O=S(=O)(c1ccc(NC(=S)N/N=C/c2ccc(O)c(O)c2)cc1)N1CCOCC1 | inactive |
| Cn1ccnc1Sc1ccc(/C=N/NC(=O)c2ccccc2O)cc1[N+](=O)[O-] | inactive |
| O=C1C(=Cc2ccco2)CCCC1=Cc1ccco1 | inactive |
| O=C(COC(=O)COc1ccc(Cl)cc1Cl)NC1CCCCCC1 | inactive |
| CN1CCN(C(=O)/C(=C/c2ccc(F)cc2)NC(=O)c2ccccc2)CC1 | inactive |
| O=C(Cc1c(F)cccc1Cl)NNC(=O)c1ccccc1Cl | inactive |
| COc1ccc2nc(-c3ccccc3)cc(C(=O)OCC(=O)N3CC(C)OC(C)C3)c2c1 (centres undefined) | inactive |
| O=C(c1coc(=O)c(Br)c1)N1CCCc2ccccc21 | inactive |
| CCCCN(C(=O)c1ccccc1OCc1ccc(F)cc1)c1c(N)n(CC(C)C)c(=O)[nH]c1=O | inactive |
| COc1ccc(S(N)(=O)=O)cc1C(=O)OCC(=O)NC(C)(C#N)C1CC1 (centres undefined) | inactive |
| CCc1ccc(N2C(=O)Cc3c2nc(N)c(C#N)c3N)cc1 | inactive |
| COC(=O)c1ccccc1NC(=O)c1noc2c1CCC2 | inactive |
| O=C(CN1CCN(S(=O)(=O)c2ccc(F)cc2)CC1)c1ccc(O)c(O)c1 | inactive |
| CC(C)(C)c1ccc(S(=O)(=O)N2CCCCC2)cc1 | inactive |

| Structure (SMILES) | outcome |
| --- | --- |
| O=C(CCS(=O)(=O)c1ccc(Br)cc1)N1CCN(c2ccc(F)cc2)CC1 | inactive |
| CC(=O)Nc1ccc(NC(=O)C(C)OC(=O)CC23CC4CC(CC(Br)(C4)C2)C3)cc1 (centres undefined) | inactive |
| CC(=O)OC1OCCOC1NC(=S)Nc1ccc(C)cc1 (centres undefined) | inactive |
| CC(C)(C)NCCCCOc1ccc(F)cc1 | inactive |
| COC/C=C/C1=CC2=CC(=O)C(C)(OC(=O)c3ccco3)C(=O)C2=CO1 (centres undefined) | inactive |
| O=c1c(N=Nc2ccc(O)cc2)c(-c2ccccc2)[nH]n1-c1ccc([N+](=O)[O-])cc1 | inactive |
| COc1ccc2nc(NNC(=O)c3cc(=O)c4ccccc4o3)sc2c1 | inactive |
| O=C(c1cc2ccccc2o1)N1CC=C(c2ccccc2)CC1 | inactive |
| CC1(OC(=O)CCc2ccccc2)C(=O)C=C2C=C(c3ccsc3)OC=C2C1=O (centres undefined) | inactive |
| CCOC(=O)C1(Cc2ccc(OC)cc2)CCN(C(=O)Cc2cccnc2)CC1 | inactive |
| CCOc1ccc(-n2c(SCC(=O)Nc3cc(C)on3)nnc2-c2c[nH]c3ccccc23)cc1 | inactive |
| O=C(CC(=O)NN=Cc1ccc2c(c1)CCC2)NN=Cc1ccc2c(c1)CCC2 | inactive |
| COc1cc2ccccc2nn1 | inactive |
| C/C(=N\NC(=O)c1ccc(NS(=O)(=O)c2cccs2)cc1)c1ccccc1 | inactive |
| CCN1CCN(C(=O)C2COc3ccccc3O2)CC1 (centres undefined) | inactive |
| O=C(COC(=O)c1ccc(NS(=O)(=O)c2cccs2)cc1)NCc1ccco1 | inactive |
| O=C(O)CCc1ccc(-c2cccs2)n1-c1ccc(C(=O)O)cc1 | inactive |
| O=C(c1ccc(=O)oc1)N1CCCc2ccccc21 | inactive |
| O=C(Cc1ccccn1)c1ccncc1 | inactive |
| Cc1cc(O)ccc1-c1cnc2ccccc2n1 | inactive |
| Cc1cc(/C=C2\SC(=S)NC2=O)c(C)n1-c1ccc(O)cc1 | inactive |
| O=C(NCC1CCCO1)c1cc2ccccc2oc1=O (centres undefined) | inactive |
| NS(=O)(=O)c1ccc(CCNC(=O)CCS(=O)(=O)c2ccc(Br)cc2)cc1 | inactive |

| Structure (SMILES) | outcome |
| --- | --- |
| CC(OC(=O)/C=C/c1ccco1)C(=O)NC1CCCCC1 (centres undefined) | inactive |
| CC(=O)Nc1ccc(NC(=O)C(C)OC(=O)CCc2c[nH]c3ccccc23)cc1 (centres undefined) | inactive |
| CCOc1ccccc1C(O)C1=CC(=O)c2ccccc2C1=O (centres undefined) | inactive |
| O=c1ccc2c(-c3ccccc3S(=O)(=O)O)c3ccc(O)c(O)c3oc-2c1O | inactive |
| CCOc1cccc(C(=O)Nc2ccccc2OC(F)F)c1 | inactive |
| CC(=O)Nc1nnc(SCC(=O)N2CCCc3ccccc32)s1 | inactive |
| O=C(Nc1ccc(F)c(Cl)c1)c1cccnc1 | inactive |
| Clc1ccc2c(c1)nc1n2CCCC1 | inactive |
| FC(F)Oc1ccccc1NC(=S)Nc1cccnc1 | inactive |
| CN(C)c1nc(N)nc(CSc2nc3c(c(=O)n(C)c(=O)n3C)n2Cc2ccccc2F)n1 | inactive |
| CCS(=O)(=O)c1ccc2oc(Nc3cccc(OC)c3)nc2c1 | inactive |
| CC1CCN(S(=O)(=O)c2ccc(C(=O)NCc3ccc4c(c3)OCO4)cc2)CC1 | inactive |
| CC(C)(C)c1nnc(NC(=O)c2ccc(Cl)nc2)s1 | inactive |
| Cc1cccc(N/N=C/c2ccc(O)c(O)c2O)c1 | inactive |
| CCn1c(C)nc2cc(C(=O)N/N=C/c3ccc(O)c(O)c3O)ccc21 | inactive |
| Cc1cc(C)c2c(c1)[C@@H]1C=CC[C@@H]1[C@H](c1ccc(S(=O)(=O)N3CCOCC3)cc1)N2 | inactive |
| Cc1oc(-c2ccccc2)nc1C(=O)OCC(=O)NCc1ccc(F)cc1 | inactive |
| CCC1(C(N)=O)CC2C=CC1C2 (centres undefined) | inactive |
| Cc1ccc(NC(=O)CCCCCC2NC(=O)NC2C)cc1 (centres undefined) | inactive |
| O=C(CN1C(=O)c2ccccc2C1=O)NCC(=O)OCC(=O)c1cccc([N+](=O)[O-])c1 | inactive |
| C=C(C)C(=O)Nc1ccc2c(c1)OCCOCCOCCO2 | inactive |
| CCCCNC(=O)CN1C(=O)CSc2ccc(S(=O)(=O)N3CCOCC3)cc21 | inactive |
| O=C(O)CCc1ccc(S(=O)(=O)Nc2cc(C(F)(F)F)ccc2N2CCCC2)cc1 | inactive |

| Structure (SMILES) | outcome |
| --- | --- |
| CCCC(=O)NNC(=O)Nc1ccccc1 | inactive |
| Cc1c(Cl)cccc1NC(=O)CC(Cc1ccccc1)C(=O)O (centres undefined) | inactive |
| CCNC(=S)Nc1ccc(N(c2ccccc2)C(C)C)cc1 | inactive |
| CCN(CC)c1ccc(NC(=O)c2c(C)noc2C)cc1 | inactive |
| CSc1nc(N2CCOCC2)c2c3c(sc2n1)CCC3 | inactive |
| Cc1nn(CC(=O)Nc2ccccn2)c(C)c1Br | inactive |
| CC(=O)c1ccc(N2CCN(C(=O)c3ccc4c(c3)OCO4)CC2)cc1 | inactive |
| CC(C)(CS(=O)(=O)[O-])NC(=O)CC[N+](C)(C)CCO | inactive |
| CCOc1cc(N2CCOCC2)c(OCC)cc1NC(=O)CSc1ncn[nH]1 | inactive |
| CCOc1ccc(S(=O)(=O)N2CC(=O)Nc3ccccc32)cc1C#N | inactive |
| O=C(N/N=C/C=C/c1ccco1)c1cccs1 | inactive |
| O=C(CSc1nc2cc([N+](=O)[O-])ccc2n1-c1ccccc1)NCc1ccc2c(c1)OCO2 | inactive |
| COCCCN1C(=O)N(c2ccc(F)cc2)C(=O)C1CC(=O)Nc1ccc(OC)cc1 (centres undefined) | inactive |
| Cc1ccc(S(=O)(=O)OCC(=O)Nc2ccc(C(=O)O)c(O)c2)cc1 | inactive |
| CC(C)CCN1CCN(Cc2cccn2-c2cccnc2)CC1CCO (centres undefined) | inactive |
| NS(=O)(=O)c1ccc(NC(=O)COC(=O)c2cc(Cl)ccc2[N+](=O)[O-])cc1 | inactive |
| Cc1cc(NC(=O)C2CCCC2)n(-c2nc3ccccc3[nH]2)n1 | inactive |
| CCN(c1ccc(NC(=O)COC(=O)c2ccc([N+](=O)[O-])o2)cc1)C(C)C | inactive |
| CSc1ccc(/C=N/n2c(C3CCCCC3)n[nH]c2=S)cc1 | inactive |
| NS(=O)(=O)c1ccc(N=Nc2ccc(=O)[nH]c2O)cc1 | inactive |
| O=C(O)c1cccc2c1Oc1ccccc1S2(=O)=O | inactive |
| CC(C)(C)CN1CCNC(=O)C1CC(=O)NCCc1ccccc1C(F)(F)F (centres undefined) | inactive |
| CCCCC1=CC2=CC(=O)C(C)(OC(=O)C3CCCC3)C(=O)C2=CO1 (centres undefined) | inactive |

| Structure (SMILES) | outcome |
| --- | --- |
| Cc1cccc(OCc2nc(C)cc(=O)[nH]2)c1 | inactive |
| OC(c1ccc(Cl)cc1)C(O)c1nc2ccccc2[nH]1 (centres undefined) | inactive |
| COc1ccc(NC(=O)c2cc(-c3ccco3)nc3ccccc23)cc1S(=O)(=O)N1CCOCC1 | inactive |
| COc1ccc(N(CC(=O)NCc2ccccc2C)S(=O)(=O)c2ccc(C)cc2)cc1OC | inactive |
| CCc1cccc(CC)c1-n1c(SCC(=O)N2CCCc3ccccc32)nc(O)cc1=O | inactive |
| CCc1ccc(-c2nc(SCC(=O)NC3CCS(=O)(=O)C3)n[nH]2)cc1 (centres undefined) | inactive |
| O=C(CSc1ncnc2ccccc12)Nc1cccc(S(=O)(=O)N2CCOCC2)c1 | inactive |
| O=C(CCCCCCC(=O)NCc1ccccc1)NCc1ccccc1 | inactive |
| COc1ccccc1NC(=O)CN(Cc1ccco1)C(=O)c1cccs1 | inactive |
| CC1(C)Cc2c(cnn2-c2ccccc2)C(NC(=O)CCCN2CCCCC2=O)C1 (centres undefined) | inactive |
| CCOC(=O)c1ccc(CC(=O)c2ccc(O)c(O)c2O)o1 | inactive |
| Cc1ccc(C(=O)NNS(=O)(=O)c2ccc(F)cc2)cc1 | inactive |
| O=C(NNC(=O)c1ccccc1F)c1cccc(-n2cccc2)c1 | inactive |
| CN(C(=O)c1ccc(OC2CCN(S(=O)(=O)N(C)C)CC2)cc1)C1CCCCC1 | inactive |
| CCOC(=O)Cn1c(=O)c2c(nc3n2CCN3Cc2ccccc2)n(C)c1=O | inactive |
| O=C(Cc1ccc2c(c1)OCCO2)N1CCN(S(=O)(=O)c2cccs2)CC1 | inactive |
| COc1ccc(N2CCC(CNS(=O)(=O)c3cccc(C(F)(F)F)c3)C2)cc1 (centres undefined) | inactive |
| CN(C)/C=N/NC(=O)c1ccccc1Cl | inactive |
| C[C@H](NC(=O)OCc1ccccc1)C(=O)NNC(=O)[C@H](C)NC(=O)OCc1ccccc1 | inactive |
| O=C(Nc1ccc(COc2ccccc2)cc1)Oc1ccccc1N1CCOCC1 | inactive |
| O=c1cc(OCc2ccccc2)cc[nH]1 | inactive |
| COC(=O)c1ccc(COc2ccc(/C=N/Nc3cccc(C(=O)O)c3)cc2)cc1 | inactive |
